Test results taken from the supplement of paper PMC10127200.
Structures can show the parent of a compound that is named as a salt.

Key:
Assay in all cases: Euclidean distance of Cell Painting phenotypic profile (signed KS, 77 features) to DMSO centroid (dimensionless distance); 5 or 10 uM (library dependent); higher = stronger phenotypic change vs DMSO (phenoactivity)
Conditions in all cases: 48 h
786-O = tested on: 786-O
Method in brief: (§1)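 Five cancer lines, together with a healthy fibroblast line, received library compounds for 48 h at a library-dependent 10 or 5 uM and 0.1% DMSO final. Harmony then derived 77 features from confocal 20X images (9 fields/well) of the stained cells, scoring each as a signed Kolmogorov-Smirnov statistic against same-plate vehicle wells. After plate-position correction, correlation weighting and replicate averaging at the top dose, phenoactivity was taken as each profile's Euclidean distance to the median vehicle profile.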

A549 = tested on: A549
Method in brief: as §1

DU145 = tested on: DU145
Method in brief: as §1

FB = tested on: FB
Method in brief: as §1

HEPG2 = tested on: HEPG2
Method in brief: as §1

OVCAR4 = tested on: OVCAR4
Method in brief: as §1

Structure (SMILES) | Euclidean distance (786-O) | Euclidean distance (A549) | Euclidean distance (DU145) | Euclidean distance (FB) | Euclidean distance (HEPG2) | Euclidean distance (OVCAR4)
CCCCNc1ccc(C(=O)OCCOCCOCCOCCOCCOCCOCCOCCOCCOC)cc1 [Benzonatate] | 1.17 | 1.09 | 0.781 | 1.36 | 0.687 | 1.37
O=C(O)Cc1ccccc1Nc1c(Cl)cccc1Cl [Diclofenac Diethylamine] | 0.84 | 0.842 | 0.728 | 0.689 | 0.397 | 0.97
Cc1ccc(-c2cc(C(F)(F)F)nn2-c2ccc(S(N)(=O)=O)cc2)cc1 [Celecoxib] | 1.6 | 1.23 | 1.67 | 1.09 | 1.08 | 1.37
COc1cc(F)c(C(C)C)cc1-c1ccc(C(F)(F)F)cc1CN1C(=O)O[C@H](c2cc(C(F)(F)F)cc(C(F)(F)F)c2)[C@@H]1C [Anacetrapib (MK-0859)] | 0.703 | 0.903 | 1.12 | 0.869 | 1.84 | 0.709
Cc1cccc(-c2[nH]c(C(C)(C)C)nc2-c2ccc3nccnc3c2)n1 | 1.56 | 1.18 | 0.741 | 0.884 | 1.48 | 0.948
C[C@@H]1CC(=O)NN=C1c1ccc(NN=C(C#N)C#N)cc1 [Levosimendan] | 1.83 | 0.486 | 1.3 | 1.44 | 0.487 | 0.625
CN(C)c1ccc(C(=C2C=CC(=[N+](C)C)C=C2)c2ccc(N(C)C)cc2)cc1 [Crystal Violet] | 3.55 | 2.83 | 3 | 2.46 | 3.45 | 2.56
C#C[C@]1(O)CC[C@H]2[C@@H]3CCC4=CC(=O)CC[C@@H]4[C@H]3CC[C@@]21CC [Levonorgestrel] | 1.01 | 0.81 | 0.624 | 0.673 | 0.994 | 0.816
CC(=O)OCC1=C(C(=O)O)N2C(=O)[C@@H](NC(=O)Cc3cccs3)[C@H]2SC1 [Cephalothin] | 1.38 | 0.786 | 0.824 | 1.24 | 1.28 | 1.23
CCCC(=O)OCOC(=O)C1=C(C)NC(C)=C(C(=O)OC)C1c1cccc(Cl)c1Cl (stereo not drawn) [Clevidipine Butyrate] | 1.64 | 0.675 | 1.47 | 0.951 | 2.16 | 1.78
CCCCCOc1ccccc1/C(=C\SC)n1ccnc1 [Neticonazole Hydrochloride] | 1.28 | 1.44 | 0.848 | 0.825 | 1.31 | 1.05
COCCCOc1ccnc(C[S+]([O-])c2nc3ccccc3[nH]2)c1C (stereo not drawn) [Rebeprazole sodium] | 0.719 | 0.641 | 0.763 | 1.22 | 1.54 | 0.777
OCc1cc([C@@H](O)CNCCCCCCOCCOCc2c(Cl)cccc2Cl)ccc1O [Vilanterol Trifenate] | 1.28 | 0.985 | 1.38 | 1.28 | 0.721 | 1.76
CCCCCc1ccc(C)cc1O [Amylmetacresol] | 0.732 | 0.727 | 0.517 | 0.859 | 0.412 | 0.661
CN[C@@H]1[C@H](O[C@H]2[C@H](O[C@H]3[C@H](O)[C@@H](O)[C@H](NC(=N)N)[C@@H](O)[C@@H]3NC(=N)N)O[C@@H](C)[C@]2(O)CO)O[C@@H](CO)[C@H](O)[C@H]1O [Dihydrostreptomycin sulfate] | 0.936 | 1.12 | 0.563 | 1.25 | 0.549 | 1.33
Cc1coc2c1C(=O)C(=O)c1c-2ccc2c1CCCC2(C)C [Tanshinone IIA] | 1.26 | 2.73 | 0.982 | 1.04 | 1.54 | 1.36
CC(=O)NC[C@H]1CN(c2ccc(N3CCOCC3)c(F)c2)C(=O)O1 [Linezolid] | 1.83 | 1.27 | 1.73 | 0.611 | 0.92 | 1.35
CC(NCCc1ccc(O)cc1)C(O)c1ccc(O)cc1 (stereo not drawn) [Ritodrine HCl] | 1.08 | 0.752 | 0.998 | 1.01 | 0.393 | 0.728
CC1(C)CCC2=C(O1)c1ccccc1C(=O)C2=O [Beta-Lapachone] | 3.88 | 5.17 | 7.8 | 4.08 | 4.33 | 5.57
OCC(CO)N[C@H]1C[C@](O)(CO)[C@@H](O)[C@H](O)[C@H]1O [Voglibose] | 0.92 | 0.919 | 0.846 | 0.977 | 1.06 | 1.34
CCCCC/C=C\C/C=C\CCCCCCCC(=O)O [Linoleic acid] | 0.927 | 1.38 | 1.02 | 1.3 | 0.86 | 1.11
CCOC(=O)C(C)(C)Oc1ccc(Cl)cc1 [Clofibrate] | 0.866 | 0.429 | 1.7 | 1.41 | 0.393 | 0.939
O=P(O)(O)OC(Cn1cncn1)(Cn1cncn1)c1ccc(F)cc1F [Fosfluconazole] | 1.39 | 0.635 | 1.39 | 0.872 | 0.852 | 1.23
Cc1nc(C(=O)NCC(=O)O)c(O)c2ccc(Oc3ccccc3)cc12 | 1.71 | 1.55 | 1.53 | 2.88 | 1.32 | 1.92

Structure (SMILES) | Euclidean distance (786-O) | Euclidean distance (A549) | Euclidean distance (DU145) | Euclidean distance (FB) | Euclidean distance (HEPG2) | Euclidean distance (OVCAR4)
CCC(C(=O)O)c1ccc(N2Cc3ccccc3C2=O)cc1 (stereo not drawn) [Indobufen] | 0.947 | 0.717 | 1.19 | 1.01 | 0.618 | 1.31
CN1C(=O)[C@@H](NC(=O)c2n[nH]c(Cc3ccccc3)n2)COc2ccccc21 | 0.778 | 1.15 | 1.8 | 1.02 | 0.727 | 1.12
Fc1ccc([C@@H]2CCNC[C@H]2COc2ccc3c(c2)OCO3)cc1 [Paroxetine mesylate] | 1.64 | 1.28 | 1.89 | 1.62 | 2.59 | 1.52
CCC(c1ccccc1)c1c(O)c2ccccc2oc1=O (stereo not drawn) [Phenprocoumon] | 0.851 | 1.11 | 0.728 | 1.04 | 0.975 | 0.957
CCCCc1nc(Cl)c(CO)n1Cc1ccc(-c2ccccc2-c2nnn[nH]2)cc1 [Losartan Potassium (DuP 753)] | 0.807 | 0.621 | 0.847 | 0.722 | 0.759 | 0.893
Fc1ccc([C@@H]2CCNC[C@H]2COc2ccc3c(c2)OCO3)cc1 [Paroxetine HCl] | 1.46 | 1.59 | 1.59 | 1.93 | 2.28 | 1.54
Cn1cncc1[C@@](N)(c1ccc(Cl)cc1)c1ccc2c(c1)c(-c1cccc(Cl)c1)cc(=O)n2C [Tipifarnib] | 2.23 | 2.94 | 2.5 | 2.31 | 1.91 | 2.15
NCCOB(c1ccccc1)c1ccccc1 [2-Aminoethyl Diphenylborinate (2-APB)] | 1.61 | 0.835 | 1 | 0.968 | 0.822 | 1.13
Cn1cc(/C=C2\C(=O)Nc3cccnc32)c2ccccc21 | 0.739 | 1.41 | 1.16 | 1.5 | 0.771 | 1.53
CCOC(=O)CC(=O)N1CCSC1COc1ccccc1OC (stereo not drawn) [Moguisteine] | 1.45 | 0.946 | 1.1 | 0.84 | 1.08 | 1.01
Cc1cnc(-c2cc(N3CCN(C(=O)CCS(C)(=O)=O)CC3)ncc2Cl)c(C)c1 | 0.761 | 1.09 | 1.04 | 1.23 | 0.662 | 1.03
OCCn1cc(-c2ccc3c(c2)CC/C3=N\O)c(-c2ccncc2)n1 | 1.79 | 0.879 | 1.22 | 1.93 | 0.823 | 1.88
CC(C)CC(=O)Nc1n[nH]c2c1CN(C(=O)C1CCN(C)CC1)C2(C)C | 3.52 | 3 | 2.9 | 2.96 | 2.82 | 4.04
O=C(Nc1cccc(Nc2ncc(Br)c(NCCc3cnc[nH]3)n2)c1)N1CCCC1 | 2.94 | 3.51 | 3.14 | 3.05 | 2.43 | 3.33
Cc1cc(C)c2c(c1)[C@@H](N(Cc1cc(C(F)(F)F)cc(C(F)(F)F)c1)c1nnn(C)n1)CCCN2C[C@H]1CC[C@H](C(=O)O)CC1 | 1.71 | 1.7 | 1.3 | 1.05 | 1.05 | 1.25
CC1=C[C@H]2C(=O)O[C@H]3C[C@@H](C/C=C(\C)C[C@@H](C)/C=C/C=C4\CO[C@H](/C1=N\O)[C@@]42O)O[C@@]1(CC[C@H](C)[C@@H](C)O1)C3.CC[C@H]1O[C@]2(CC[C@@H]1C)C[C@@H]1C[C@@H](C/C=C(\C)C[C@@H](C)/C=C/C=C3\CO[C@@H]4/C(=N\O)C(C)=C[C@@H](C(=O)O1)[C@]34O)O2 [Milbemycin Oxime] | 0.91 | 0.957 | 0.954 | 1.3 | 0.456 | 1.11
COC(=O)C1=C(C)NC(C)=C(C(=O)OC(C)C)C1c1cccc2nonc12 (stereo not drawn) [Isradipine] | 1.36 | 1.33 | 1.21 | 1.42 | 1.56 | 1.1
N#Cc1cc(CN2CCC(Nc3ncnc4sc(Cl)cc34)CC2)ccc1F | 0.974 | 1.39 | 1.03 | 1.19 | 1.15 | 1.37
CC#CCn1c(N2CCC[C@@H](N)C2)nc2c1c(=O)n(Cc1nc(C)c3ccccc3n1)c(=O)n2C [Linagliptin] | 0.904 | 0.984 | 0.641 | 1.4 | 0.628 | 0.529
CS(=O)(=O)N1CCN(Cc2cc3nc(-c4cccc5[nH]ncc45)nc(N4CCOCC4)c3s2)CC1 | 2.85 | 2.71 | 1.63 | 2.18 | 1.4 | 1.83
Cn1ncc(Cl)c1-c1cc(C(=O)N[C@H](CN)Cc2ccc(F)c(F)c2)oc1Cl | 3.04 | 2.27 | 3.3 | 3.69 | 2.27 | 2.44
Nc1ccccc1NC(=O)c1ccc(CNC(=O)OCc2cccnc2)cc1 [Entinostat (MS-275)] | 3.47 | 2.57 | 2.22 | 3.25 | 2.93 | 2.57
Clc1ccccc1CN1CCc2sccc2C1 [Ticlopidine HCl] | 1.29 | 1.12 | 1.3 | 1.59 | 0.746 | 1.56
CC(C)c1cc(-c2ccc(F)c3ccccc23)nc(N)n1 | 0.8 | 0.73 | 0.946 | 0.742 | 1 | 1.28
